Data from PMC5700166.
Where a chain is given by its changes, count along the chain named.

Key:
Experiment in all cases: protein-binding microarray (PBM); PBM: ~300 nM protein, 6 mM HEPES pH 7.8, 80 mM KCl, 0.5 mM EDTA, 0.5 mM EGTA, 6% glycerol, 35 ng/ul poly-dIdC, 1% milk, 1 h, room temperature; Ap Aiptasia and Nv Nematostella (sea anemones) / Co Capsaspora / Aq Amphimedon (sponge) / Dm Drosophila / Hu human; RHD is the Rel homology domain; high values mean tight binding
Conditions in all cases: dsDNA, one strand shown
GST-Ap-NF-kB RHD = biological target: T1, GST-Ap-NF-kB RHD (Exaiptasia pallida (Aiptasia), UniProt A0A913YAJ5 2-422)
T1 sequence: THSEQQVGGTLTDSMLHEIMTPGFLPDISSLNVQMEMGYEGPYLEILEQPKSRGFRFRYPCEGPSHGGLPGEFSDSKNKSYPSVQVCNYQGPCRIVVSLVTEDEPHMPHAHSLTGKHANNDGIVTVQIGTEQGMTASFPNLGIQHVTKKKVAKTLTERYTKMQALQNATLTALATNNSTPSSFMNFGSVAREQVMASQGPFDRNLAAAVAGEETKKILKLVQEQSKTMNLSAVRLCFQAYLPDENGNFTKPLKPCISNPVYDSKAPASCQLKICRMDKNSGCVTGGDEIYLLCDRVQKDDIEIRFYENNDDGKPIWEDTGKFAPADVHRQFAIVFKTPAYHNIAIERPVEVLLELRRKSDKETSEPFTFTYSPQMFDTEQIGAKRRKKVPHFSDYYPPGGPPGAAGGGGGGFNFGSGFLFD

[1] = biological target: T2, GST-Nv-NF-kB (Cys allele) (Nematostella vectensis, UniProt E5G601 2-411)
T2 sequence: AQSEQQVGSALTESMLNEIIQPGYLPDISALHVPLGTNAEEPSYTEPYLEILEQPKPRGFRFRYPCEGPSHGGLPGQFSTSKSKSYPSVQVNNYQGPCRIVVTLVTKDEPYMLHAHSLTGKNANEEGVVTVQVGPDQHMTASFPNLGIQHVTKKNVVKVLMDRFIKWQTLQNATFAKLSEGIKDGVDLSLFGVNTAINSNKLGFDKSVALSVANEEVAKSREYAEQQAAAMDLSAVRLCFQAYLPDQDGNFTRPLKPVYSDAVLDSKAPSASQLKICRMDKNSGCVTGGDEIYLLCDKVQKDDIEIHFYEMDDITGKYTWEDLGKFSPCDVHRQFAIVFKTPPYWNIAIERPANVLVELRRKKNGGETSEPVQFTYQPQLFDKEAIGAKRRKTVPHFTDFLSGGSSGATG

[2] = biological target: T3, GST-Nv-NF-kB (Ser allele) (Nematostella vectensis, UniProt A7UNT2 2-411)
T3 sequence: T2 sequence with Q21R, C66S, S207N, E215Q, V217A, E225K, A268E, D399E

GST-Co-NF-kB = biological target: T4, GST-Co-NF-kB (Capsaspora owczarzaki, UniProt F1ARL5 200-546)
T4 sequence: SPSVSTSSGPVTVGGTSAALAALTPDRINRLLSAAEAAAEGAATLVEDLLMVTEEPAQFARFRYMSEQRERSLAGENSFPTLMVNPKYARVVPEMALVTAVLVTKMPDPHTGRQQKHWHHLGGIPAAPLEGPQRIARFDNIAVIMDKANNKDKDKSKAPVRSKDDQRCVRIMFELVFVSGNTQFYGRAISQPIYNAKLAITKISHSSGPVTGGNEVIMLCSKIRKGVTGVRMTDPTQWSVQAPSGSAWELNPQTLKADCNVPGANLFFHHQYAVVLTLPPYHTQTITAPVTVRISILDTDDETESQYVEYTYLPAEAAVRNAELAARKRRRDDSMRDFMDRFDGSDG

GST-Dm-Relish = biological target: T5, GST-Dm-Relish (Drosophila melanogaster, UniProt Q94527 99-473)
T5 sequence: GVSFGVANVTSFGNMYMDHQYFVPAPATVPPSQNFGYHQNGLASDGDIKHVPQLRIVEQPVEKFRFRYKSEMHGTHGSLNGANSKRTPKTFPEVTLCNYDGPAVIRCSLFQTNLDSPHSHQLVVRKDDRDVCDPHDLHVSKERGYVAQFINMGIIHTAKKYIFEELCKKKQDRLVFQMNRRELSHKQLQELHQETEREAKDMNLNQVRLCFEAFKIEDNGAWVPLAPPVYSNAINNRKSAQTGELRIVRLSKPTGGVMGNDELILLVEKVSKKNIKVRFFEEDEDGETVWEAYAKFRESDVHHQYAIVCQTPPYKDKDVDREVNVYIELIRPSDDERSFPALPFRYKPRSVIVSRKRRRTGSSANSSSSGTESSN

GST-Aq-NF-kB = biological target: T6, GST-Aq-NF-kB (Amphimedon queenslandica, UniProt A9Y5G7 2-389)
T6 sequence: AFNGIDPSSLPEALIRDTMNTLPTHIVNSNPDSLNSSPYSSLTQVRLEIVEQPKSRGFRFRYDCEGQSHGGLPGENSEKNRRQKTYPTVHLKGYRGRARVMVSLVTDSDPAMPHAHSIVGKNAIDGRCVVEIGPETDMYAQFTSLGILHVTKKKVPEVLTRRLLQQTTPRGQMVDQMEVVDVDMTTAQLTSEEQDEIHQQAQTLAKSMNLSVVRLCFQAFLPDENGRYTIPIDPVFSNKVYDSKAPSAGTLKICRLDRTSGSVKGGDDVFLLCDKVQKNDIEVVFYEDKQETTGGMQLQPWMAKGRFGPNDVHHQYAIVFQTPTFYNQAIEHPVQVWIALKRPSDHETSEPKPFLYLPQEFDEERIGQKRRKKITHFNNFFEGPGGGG

GST-Hu-p50 = GST-Hu-p50 (Homo sapiens, UniProt P19838 7-356)
Sequence of GST-Hu-p50 (P19838 7-356): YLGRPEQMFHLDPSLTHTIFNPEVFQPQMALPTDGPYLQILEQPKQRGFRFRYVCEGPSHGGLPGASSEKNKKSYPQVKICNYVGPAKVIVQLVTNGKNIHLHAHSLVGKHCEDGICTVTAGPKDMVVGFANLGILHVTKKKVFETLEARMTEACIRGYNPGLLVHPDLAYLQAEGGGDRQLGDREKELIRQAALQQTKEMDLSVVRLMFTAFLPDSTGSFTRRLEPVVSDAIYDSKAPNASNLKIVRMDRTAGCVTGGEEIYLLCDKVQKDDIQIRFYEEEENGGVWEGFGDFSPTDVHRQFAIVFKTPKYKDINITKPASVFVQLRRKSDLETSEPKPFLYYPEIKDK

Row | Sequence | binding signal (GST-Ap-NF-kB RHD) | binding signal [1] | binding signal [2] | binding signal (GST-Co-NF-kB) | binding signal (GST-Dm-Relish) | binding signal (GST-Aq-NF-kB) | binding signal (GST-Hu-p50)
1 | CCGATTAACATCACGGGAAATTCTGATGTTAATCGGGTCTTGATTCGCTTGACGCTGCTG | 5.1 z-score | 6.52 z-score | 5.98 z-score | 5.06 z-score | 3.57 z-score | 6.47 z-score | 4.83 z-score
2 | CCGATTAACATCAATTTTTCCCGTGATGTTAATCGGGTCTTGATTCGCTTGACGCTGCTG | 3.39 z-score | 4.95 z-score | 6.62 z-score | 6.5 z-score | 2.16 z-score | 4.56 z-score | 3.66 z-score
3 | CCGATTAACATCAAACTTCCCCATGATGTTAATCGGGTCTTGATTCGCTTGACGCTGCTG | 6.34 z-score | 7.12 z-score | 7.9 z-score | 7.04 z-score | 5.5 z-score | 6.28 z-score | 5.87 z-score
4 | CCGATTAACATCACCCCATCCCCTGATGTTAATCGGGTCTTGATTCGCTTGACGCTGCTG | 4.19 z-score | 2.64 z-score | 4.17 z-score | 2.99 z-score | 2.37 z-score | 3.17 z-score | 3.3 z-score
5 | CCGATTAACATCACGGGTATTCCTGATGTTAATCGGGTCTTGATTCGCTTGACGCTGCTG | 4.85 z-score | 5.05 z-score | 3.76 z-score | 1.3 z-score | 6.78 z-score | 5.48 z-score | 3.53 z-score
6 | CCGATTAACATCAAGGGGAATAATGATGTTAATCGGGTCTTGATTCGCTTGACGCTGCTG | 5.34 z-score | 8.01 z-score | 8.1 z-score | 7.2 z-score | 4.17 z-score | 5.64 z-score | 5.62 z-score
7 | CCGATTAACATCACAAAAGCCCCTGATGTTAATCGGGTCTTGATTCGCTTGACGCTGCTG | 6.25 z-score | 8.09 z-score | 7.4 z-score | 1.08 z-score | 6.85 z-score | 7.27 z-score | 6.34 z-score
8 | CCGATTAACATCAATTCCCACCCTGATGTTAATCGGGTCTTGATTCGCTTGACGCTGCTG | 2.43 z-score | 2.6 z-score | 2.72 z-score | 3.21 z-score | 2.33 z-score | 2.03 z-score | 2.02 z-score
9 | CCGATTAACATCAAGGGGAATACTGATGTTAATCGGGTCTTGATTCGCTTGACGCTGCTG | 8.04 z-score | 9.26 z-score | 8.56 z-score | 6.16 z-score | 6.38 z-score | 6.62 z-score | 6.33 z-score
10 | CCGATTAACATCAAACTACCCCCTGATGTTAATCGGGTCTTGATTCGCTTGACGCTGCTG | 5.45 z-score | 4.01 z-score | 4.35 z-score | 5.82 z-score | 2.49 z-score | 4.3 z-score | 4.12 z-score
11 | CCGATTAACATCAGGAAATCCCCTGATGTTAATCGGGTCTTGATTCGCTTGACGCTGCTG | 10.8 z-score | 12.1 z-score | 12.5 z-score | 4.46 z-score | 10.3 z-score | 10.9 z-score | 8.31 z-score
12 | CCGATTAACATCAGGGGAGGTAATGATGTTAATCGGGTCTTGATTCGCTTGACGCTGCTG | 2.69 z-score | 2.66 z-score | 4.61 z-score | 3.71 z-score | 1.22 z-score | 2.71 z-score | 2.14 z-score
13 | CCGATTAACATCAAAGAATCCCCTGATGTTAATCGGGTCTTGATTCGCTTGACGCTGCTG | 8.71 z-score | 9.68 z-score | 11.8 z-score | 4.06 z-score | 9.1 z-score | 6.89 z-score | 7.06 z-score
14 | CCGATTAACATCACGGGGGTTCCTGATGTTAATCGGGTCTTGATTCGCTTGACGCTGCTG | 9.11 z-score | 5.77 z-score | 4.99 z-score | 2.92 z-score | 9.73 z-score | 6.72 z-score | 5.25 z-score
15 | CCGATTAACATCAGGGTGGGAAATGATGTTAATCGGGTCTTGATTCGCTTGACGCTGCTG | 2.06 z-score | 3.1 z-score | 2.77 z-score | 3.37 z-score | 1.62 z-score | 2.27 z-score | 2.15 z-score
16 | CCGATTAACATCAAATTCCCGGGTGATGTTAATCGGGTCTTGATTCGCTTGACGCTGCTG | 3.33 z-score | 3.9 z-score | 3.88 z-score | 4.43 z-score | 3.94 z-score | 3.13 z-score | 3.85 z-score
17 | CCGATTAACATCAGGGCTGCCCCTGATGTTAATCGGGTCTTGATTCGCTTGACGCTGCTG | 4.09 z-score | 3.62 z-score | 1.89 z-score | 1.21 z-score | 4.09 z-score | 6.85 z-score | 3.48 z-score
18 | CCGATTAACATCAGGGGGGTGCATGATGTTAATCGGGTCTTGATTCGCTTGACGCTGCTG | 4.21 z-score | 2.54 z-score | 3.71 z-score | 3.47 z-score | 4.16 z-score | 3.59 z-score | 3.86 z-score
19 | CCGATTAACATCAGGGGGGTGAATGATGTTAATCGGGTCTTGATTCGCTTGACGCTGCTG | 3.76 z-score | 4.08 z-score | 4.43 z-score | 5.24 z-score | 4.14 z-score | 4.32 z-score | 4.12 z-score
20 | CCGATTAACATCAAGGGGGTTTCTGATGTTAATCGGGTCTTGATTCGCTTGACGCTGCTG | 9.41 z-score | 8.37 z-score | 8.76 z-score | 2.34 z-score | 9.83 z-score | 7.81 z-score | 7.39 z-score
21 | CCGATTAACATCAAGGGGTTTTCTGATGTTAATCGGGTCTTGATTCGCTTGACGCTGCTG | 7.68 z-score | 7.5 z-score | 6.68 z-score | 1.68 z-score | 7.2 z-score | 6.95 z-score | 6.56 z-score
22 | CCGATTAACATCAGGAAACCCCATGATGTTAATCGGGTCTTGATTCGCTTGACGCTGCTG | 5.38 z-score | 4.14 z-score | 2.64 z-score | 1.76 z-score | 8.23 z-score | 4.84 z-score | 4.69 z-score
23 | CCGATTAACATCAGGAGGTCCCCTGATGTTAATCGGGTCTTGATTCGCTTGACGCTGCTG | 5.22 z-score | 3.71 z-score | 2.14 z-score | 1.57 z-score | 4.16 z-score | 5.29 z-score | 3.18 z-score
